# Test results from PubChem BioAssay (EPA / NIEHS).
# Several values for one entry are separate records, joined by “and”; a condition that tells them apart may be missing. Equal values may be shown once. Records with an inconclusive call do not appear. Some compounds were tested as several samples or in several runs, with calls that do not always agree. Activity calls are given as the source filed them. How the source made its calls: active means hit-call score of the fitted dose curve at least 0.9, where 1 is the maximum; inconclusive means response in the unintended direction; inactive means score below 0.9.
# Assays:
# [1] = biological target: rat Mineralocorticoid Receptor (MR), Nr3c2 (gene 25672) (UniProt P22199); assay: NVS_NR_rMR: NovaScreen (NVS) Nuclear Receptor Binding Assay for rat Mineralocorticoid Receptor (MR) (AID 2283355)
# Summary of the method: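 Radioligand displacement, scintillation readout; tissue source adrenalectomized rat brain supernatant. Read 24 h post-dose. Screened in duplicate at 25 uM, DMSO negative control, controls on every plate; actives re-run in concentration series.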
# [2] = biological target: PGR (gene 5241) (UniProt P06401); assay: NVS_NR_hPR: NovaScreen (NVS) Nuclear Receptor Binding Assay for human Progestron Receptor (PR) (AID 2283360);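 further: active means loss of bound radioligand signal versus DMSO baseline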
# Summary of the method: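 T47D lysate; tritiated or iodinated radioligand; scintillation count at 18 h. DMSO = negative control/baseline. Primary: 25 uM, duplicate. Secondary: concentration series for actives.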
# [3] = biological target: Retinoic acid receptor alpha (Homo sapiens) (UniProt P10276); assay: NVS_NR_hRAR_Antagonist: NovaScreen (NVS) Nuclear Receptor Binding Assay for human Retinoic Acid Alpha Receptor Antagonism (RAR) (AID 2283358)
# Summary of the method: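 Read-out: time-resolved FRET binding signal, 2 h post-dose, cell-free extracted protein. Antagonism scored as signal loss versus DMSO negative control. Primary single-concentration screen at 25 uM in duplicate; concentration series for actives.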
# [4] = biological target: Retinoic acid receptor alpha (Homo sapiens) (UniProt P10276); assay: NVS_NR_hRARa_Agonist: NovaScreen (NVS) Nuclear Receptor Binding Assay for human Retinoic Acid Alpha Receptor Agonism (RAR) (AID 2283361)
# Summary of the method: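 TR-FRET signal, 2 h post-dosing; cell-free extracted protein; DMSO = baseline, positive fitting direction; 25 uM single-point duplicate, then concentration series for actives.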
# [5] = biological target: human Thyroid Receptor Alpha (TRa), THRA (gene 7067) (UniProt P10827); assay: NVS_NR_hTRa_Antagonist: NovaScreen (NVS) Nuclear Receptor Binding Assay for human Thyroid Receptor Alpha Antagonism (TRa) (AID 2283362);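 further: activity is loss of signal relative to DMSO baseline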
# Summary of the method: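 Actives from a duplicate 25 uM single-point screen were retested in concentration series. The cell-free antagonist-format binding assay was read by AlphaLISA chemiluminescence at 1 h, scored as signal loss relative to DMSO.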
# [6] = biological target: guinea pig Sigma Receptor, Non-selective Binding, SIGMAR1 (gene 100135589) (UniProt Q60492); assay: NVS_OR_gSIGMA_NonSelective: NovaScreen (NVS) Nuclear Receptor Binding Assay for guinea pig Sigma Receptor, Non-selective Binding (AID 2283367)
# Summary of the method: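 Membranes from guinea pig brain incubated with radioligand and test chemical for 1 h, then filtered and scintillation-counted. Duplicate primary testing at 25 uM, with concentration-series follow-up for actives.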
# [7] = tested on: rat Norepinephrine Transporter (NET), gene 83511; assay: NVS_TR_rNET: NovaScreen (NVS) Transporter Assay for rat Norepinephrine Transporter (NET) (AID 2283373)
# Summary of the method: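 Competitive radioligand displacement at the rat NET using forebrain membrane preparations, 1 h incubation, filter-based scintillation readout. Primary testing in duplicate at a single 25 uM concentration; confirmed actives retested across concentrations.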
# [8] = biological target: Glucocorticoid receptor (Homo sapiens) (UniProt P04150); assay: NVS_NR_hGR: NovaScreen (NVS) Nuclear Receptor Binding Assay for human Glucocorticoid Receptor (GR) (AID 2283363);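 on AC50: activity is loss of specific radioligand binding signal relative to DMSO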
# Summary of the method: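 Filter scintillation readout of tritiated/iodinated radioligand displaced by test chemical; cell-free extracted protein; 16 h. DMSO = negative control/baseline. Duplicate single-point 25 uM screen, then concentration-response on actives.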
# [9] = tested on: guinea pig Dopamine Transporter (DAT), gene 100714898; assay: NVS_TR_gDAT: NovaScreen (NVS) Transporter Assay for guinea pig Dopamine Transporter (DAT) (AID 2283369);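 further: active compounds lower bound radioligand signal relative to DMSO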
# Summary of the method: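 Radioligand displacement on membranes from guinea pig striatum, 2 h exposure, bound label counted by filtration and scintillation. Tested at 25 uM in duplicate, then actives in concentration series to 50 uM; DMSO as negative control.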
# [10] = biological target: Estrogen receptor beta (Homo sapiens) (UniProt Q92731); assay: OT_ER_ERbERb_0480: Odyssey Thera (OT) 8-hour HEK293T Protein-Complementation Assay for Estrogen Receptor-beta/-beta Homodimer (AID 2283357);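 further: active means signal gain over DMSO baseline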
# Summary of the method: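 Homodimerization of ER-beta LBD measured by protein-fragment complementation in HEK293T; 8 h dosing; fixed, Draq5 counterstain; fluorescence intensity gain over DMSO baseline, positive fitting direction; laser scanning cytometry.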
# [11] = biological target: human Adenosine Transporter (Adot), SLC29A1 (gene 2030) (UniProt Q99808); assay: NVS_TR_hAdoT: NovaScreen (NVS) Transporter Assay for human Adenosine Transporter (Adot) (AID 2283368)
# Summary of the method: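 Binding displacement on U937 extracted protein, read 1 h post-dose by filtration and scintillation counting. Primary duplicate test at 25 uM, then singleton concentration series with 50 uM top; DMSO baseline.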
# [12] = biological target: Nuclear receptor subfamily 1 group I member 2 (Homo sapiens) (UniProt O75469); assay: NVS_NR_hPXR: NovaScreen (NVS) Nuclear Receptor Binding Assay for human Pregnane X Receptor (PXR) (AID 2283365);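 further: a drop in FRET signal versus DMSO baseline means the compound binds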
# Summary of the method: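 Human PXR binding measured by TR-FRET in a cell-free format, 2 h exposure. Single-concentration duplicates at 25 uM preceded concentration-response retests of actives; endpoint fitted positively relative to DMSO, loss of signal indicating binding.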
# [13] = biological target: Peroxisome proliferator-activated receptor gamma (Homo sapiens) (UniProt P37231); assay: NVS_NR_hPPARg: NovaScreen (NVS) Nuclear Receptor Binding Assay for human Peroxisome Proliferator-activated Receptor gamma (PPARg) (AID 2283370)
# Summary of the method: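 Fluorescence polarization readout of ligand binding to extracted human PPARg, measured at 2 h. Duplicate single-point screen at 25 uM, then concentration-series retesting; activity defined as signal loss versus DMSO.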
# [14] = biological target: human Peroxisome Proliferator-activated Receptor alpha (PPARa), PPARA (gene 5465) (UniProt Q07869); assay: NVS_NR_hPPARa: NovaScreen (NVS) Nuclear Receptor Binding Assay for human Peroxisome Proliferator-activated Receptor alpha (PPARa) (AID 2283359);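 further: activity means loss of TR-FRET signal versus DMSO baseline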
# Summary of the method: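 TR-FRET signal measured at 1 h post-dosing; loss-of-signal versus DMSO negative control taken as activity. Extracted gene-protein, cell-free format. Initial single-point duplicates at 25 uM, then concentration-response retests.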
# [15] = biological target: rat Androgen Receptor (AR), Ar (gene 24208) (UniProt P15207); assay: NVS_NR_rAR: NovaScreen (NVS) Nuclear Receptor Binding Assay for rat Androgen Receptor (AR) (AID 2283366)
# Summary of the method: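 Actives from a duplicate single-concentration (25 uM) primary run went on to concentration series. Displacement of radioligand was counted by filtration and scintillation, 18 h post-dose, using prostate extracts from testosterone-pretreated rats, with DMSO as baseline.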
# Estrogen receptor beta (Homo sapiens), sequence (Q92731 whole entry, looked up, the tested form may be a part): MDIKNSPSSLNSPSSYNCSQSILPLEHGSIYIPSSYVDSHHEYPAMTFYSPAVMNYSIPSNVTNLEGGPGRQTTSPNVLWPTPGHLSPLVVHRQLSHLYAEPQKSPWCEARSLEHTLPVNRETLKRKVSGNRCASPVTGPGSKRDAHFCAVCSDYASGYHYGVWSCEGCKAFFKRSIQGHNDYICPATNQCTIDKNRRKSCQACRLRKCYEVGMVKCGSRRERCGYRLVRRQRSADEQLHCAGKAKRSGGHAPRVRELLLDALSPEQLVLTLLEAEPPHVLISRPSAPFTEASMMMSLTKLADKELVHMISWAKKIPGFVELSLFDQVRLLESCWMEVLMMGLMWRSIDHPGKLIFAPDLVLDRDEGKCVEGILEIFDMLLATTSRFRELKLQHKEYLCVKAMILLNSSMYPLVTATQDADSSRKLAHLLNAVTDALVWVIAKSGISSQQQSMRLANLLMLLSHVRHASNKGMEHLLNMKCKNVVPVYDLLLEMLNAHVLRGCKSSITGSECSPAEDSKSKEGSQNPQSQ
# Nuclear receptor subfamily 1 group I member 2 (Homo sapiens), sequence (O75469 whole entry, looked up): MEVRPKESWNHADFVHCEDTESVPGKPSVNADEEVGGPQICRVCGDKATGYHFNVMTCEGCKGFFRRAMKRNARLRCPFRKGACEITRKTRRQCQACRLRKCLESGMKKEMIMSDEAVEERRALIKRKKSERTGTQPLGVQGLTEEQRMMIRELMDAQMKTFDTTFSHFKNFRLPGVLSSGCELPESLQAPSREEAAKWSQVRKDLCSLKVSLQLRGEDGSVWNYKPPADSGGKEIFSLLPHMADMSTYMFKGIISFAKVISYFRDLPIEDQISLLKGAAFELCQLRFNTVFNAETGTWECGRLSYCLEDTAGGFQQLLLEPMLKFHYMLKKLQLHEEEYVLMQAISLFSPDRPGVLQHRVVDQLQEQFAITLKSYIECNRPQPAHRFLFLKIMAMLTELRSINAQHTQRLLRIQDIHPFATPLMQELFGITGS
# guinea pig Sigma Receptor, Non-selective Binding, SIGMAR1 (gene 100135589), sequence (Q60492 whole entry, looked up): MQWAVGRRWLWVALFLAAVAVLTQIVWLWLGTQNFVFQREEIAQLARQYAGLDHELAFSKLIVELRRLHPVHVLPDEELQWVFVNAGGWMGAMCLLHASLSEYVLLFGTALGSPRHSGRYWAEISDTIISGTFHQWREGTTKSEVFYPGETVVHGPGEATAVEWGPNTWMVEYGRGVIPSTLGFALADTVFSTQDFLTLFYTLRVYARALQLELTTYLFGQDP
# PGR (gene 5241), sequence (P06401 whole entry, looked up): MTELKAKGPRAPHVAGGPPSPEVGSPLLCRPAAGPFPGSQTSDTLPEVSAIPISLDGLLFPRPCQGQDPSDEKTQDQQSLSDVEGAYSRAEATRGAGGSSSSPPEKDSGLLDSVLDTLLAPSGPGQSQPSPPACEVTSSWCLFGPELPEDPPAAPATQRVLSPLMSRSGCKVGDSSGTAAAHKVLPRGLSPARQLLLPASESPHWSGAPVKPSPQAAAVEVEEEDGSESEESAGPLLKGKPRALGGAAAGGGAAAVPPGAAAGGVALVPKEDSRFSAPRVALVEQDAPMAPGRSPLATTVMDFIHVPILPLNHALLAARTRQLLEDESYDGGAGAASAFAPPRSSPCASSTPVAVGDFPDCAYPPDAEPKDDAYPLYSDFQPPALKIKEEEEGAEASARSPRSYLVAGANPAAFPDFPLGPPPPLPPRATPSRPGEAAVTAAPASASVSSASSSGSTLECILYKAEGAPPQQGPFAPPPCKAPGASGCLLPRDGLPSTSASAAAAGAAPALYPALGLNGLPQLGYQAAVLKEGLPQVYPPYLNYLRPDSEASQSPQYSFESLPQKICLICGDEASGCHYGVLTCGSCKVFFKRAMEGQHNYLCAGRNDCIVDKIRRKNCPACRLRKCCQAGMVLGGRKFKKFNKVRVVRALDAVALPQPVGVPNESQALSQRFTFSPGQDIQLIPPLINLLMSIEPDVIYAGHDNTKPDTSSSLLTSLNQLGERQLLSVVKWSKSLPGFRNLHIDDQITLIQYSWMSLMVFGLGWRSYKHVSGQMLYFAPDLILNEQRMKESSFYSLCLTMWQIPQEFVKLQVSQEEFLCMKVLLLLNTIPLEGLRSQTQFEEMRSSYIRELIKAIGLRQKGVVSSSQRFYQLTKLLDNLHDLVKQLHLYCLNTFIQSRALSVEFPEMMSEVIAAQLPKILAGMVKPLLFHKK
# human Thyroid Receptor Alpha (TRa), THRA (gene 7067), sequence (P10827 whole entry, looked up): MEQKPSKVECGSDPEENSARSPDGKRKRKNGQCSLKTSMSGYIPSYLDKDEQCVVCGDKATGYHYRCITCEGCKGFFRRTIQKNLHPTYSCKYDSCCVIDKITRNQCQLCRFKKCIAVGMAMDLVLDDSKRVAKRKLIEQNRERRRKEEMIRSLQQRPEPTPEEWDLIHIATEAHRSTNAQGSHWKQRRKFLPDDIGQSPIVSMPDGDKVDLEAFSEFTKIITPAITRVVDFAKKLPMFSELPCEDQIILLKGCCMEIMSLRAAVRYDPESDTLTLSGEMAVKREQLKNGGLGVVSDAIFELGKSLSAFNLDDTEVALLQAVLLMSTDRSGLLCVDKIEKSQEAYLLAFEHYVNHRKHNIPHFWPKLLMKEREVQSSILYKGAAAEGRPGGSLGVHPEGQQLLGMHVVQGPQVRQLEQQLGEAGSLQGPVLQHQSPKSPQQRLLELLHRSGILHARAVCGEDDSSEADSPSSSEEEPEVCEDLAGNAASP
# Retinoic acid receptor alpha (Homo sapiens), sequence (P10276 whole entry, looked up): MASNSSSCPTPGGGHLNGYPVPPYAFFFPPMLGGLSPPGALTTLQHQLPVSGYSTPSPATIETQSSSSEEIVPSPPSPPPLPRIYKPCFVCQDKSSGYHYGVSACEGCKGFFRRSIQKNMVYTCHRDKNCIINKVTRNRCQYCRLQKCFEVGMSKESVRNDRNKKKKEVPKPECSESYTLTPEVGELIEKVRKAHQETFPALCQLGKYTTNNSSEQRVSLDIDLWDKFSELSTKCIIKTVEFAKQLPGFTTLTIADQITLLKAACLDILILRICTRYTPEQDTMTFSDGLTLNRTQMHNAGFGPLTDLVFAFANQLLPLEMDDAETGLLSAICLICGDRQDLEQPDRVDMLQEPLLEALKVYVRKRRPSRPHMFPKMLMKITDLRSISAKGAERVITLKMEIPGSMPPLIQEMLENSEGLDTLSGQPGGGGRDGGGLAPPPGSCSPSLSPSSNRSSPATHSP
# Glucocorticoid receptor (Homo sapiens), sequence (P04150 whole entry, looked up): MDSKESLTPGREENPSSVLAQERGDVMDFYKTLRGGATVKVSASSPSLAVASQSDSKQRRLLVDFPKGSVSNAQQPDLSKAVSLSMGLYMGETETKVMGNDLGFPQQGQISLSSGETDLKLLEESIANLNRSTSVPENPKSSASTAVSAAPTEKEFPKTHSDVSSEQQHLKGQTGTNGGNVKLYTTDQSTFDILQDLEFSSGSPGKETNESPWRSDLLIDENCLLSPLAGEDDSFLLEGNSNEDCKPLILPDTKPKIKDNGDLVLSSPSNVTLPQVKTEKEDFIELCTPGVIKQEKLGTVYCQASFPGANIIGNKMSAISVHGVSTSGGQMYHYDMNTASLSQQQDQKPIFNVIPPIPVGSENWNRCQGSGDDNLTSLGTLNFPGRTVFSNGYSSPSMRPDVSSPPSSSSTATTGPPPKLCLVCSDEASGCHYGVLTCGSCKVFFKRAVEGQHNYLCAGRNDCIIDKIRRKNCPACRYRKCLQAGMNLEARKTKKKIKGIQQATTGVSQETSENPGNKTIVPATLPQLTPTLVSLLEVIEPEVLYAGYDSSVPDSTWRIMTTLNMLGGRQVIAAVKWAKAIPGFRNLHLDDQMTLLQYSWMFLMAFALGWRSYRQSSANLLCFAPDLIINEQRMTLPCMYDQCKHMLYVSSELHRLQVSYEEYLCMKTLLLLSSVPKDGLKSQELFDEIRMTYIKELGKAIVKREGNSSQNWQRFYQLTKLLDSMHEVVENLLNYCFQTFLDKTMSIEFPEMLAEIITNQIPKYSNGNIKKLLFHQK
# Peroxisome proliferator-activated receptor gamma (Homo sapiens), sequence (P37231 whole entry, looked up): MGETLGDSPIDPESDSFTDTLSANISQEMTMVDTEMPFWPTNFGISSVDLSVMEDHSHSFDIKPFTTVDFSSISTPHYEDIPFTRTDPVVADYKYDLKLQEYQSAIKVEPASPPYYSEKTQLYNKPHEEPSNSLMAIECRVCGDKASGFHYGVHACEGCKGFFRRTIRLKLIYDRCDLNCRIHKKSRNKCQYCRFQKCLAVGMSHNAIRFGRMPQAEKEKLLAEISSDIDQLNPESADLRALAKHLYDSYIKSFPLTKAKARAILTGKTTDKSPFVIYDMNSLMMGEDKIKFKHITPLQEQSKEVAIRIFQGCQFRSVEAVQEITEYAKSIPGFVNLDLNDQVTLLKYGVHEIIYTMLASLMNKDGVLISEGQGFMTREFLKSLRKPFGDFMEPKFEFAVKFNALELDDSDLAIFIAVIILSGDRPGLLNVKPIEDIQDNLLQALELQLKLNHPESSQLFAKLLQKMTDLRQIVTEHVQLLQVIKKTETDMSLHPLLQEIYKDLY
# human Peroxisome Proliferator-activated Receptor alpha (PPARa), PPARA (gene 5465), sequence (Q07869 whole entry, looked up): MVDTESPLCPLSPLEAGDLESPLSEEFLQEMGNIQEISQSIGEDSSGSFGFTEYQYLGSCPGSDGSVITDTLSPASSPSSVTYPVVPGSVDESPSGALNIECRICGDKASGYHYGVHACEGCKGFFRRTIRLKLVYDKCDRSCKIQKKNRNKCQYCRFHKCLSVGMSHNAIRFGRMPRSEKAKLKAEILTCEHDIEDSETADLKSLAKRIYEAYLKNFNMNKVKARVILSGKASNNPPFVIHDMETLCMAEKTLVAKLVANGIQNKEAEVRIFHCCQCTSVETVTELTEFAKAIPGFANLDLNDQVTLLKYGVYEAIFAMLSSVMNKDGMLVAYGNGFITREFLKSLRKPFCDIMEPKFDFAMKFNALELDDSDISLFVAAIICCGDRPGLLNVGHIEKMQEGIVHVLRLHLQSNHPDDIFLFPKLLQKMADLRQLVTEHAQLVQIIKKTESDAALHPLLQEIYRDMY
compound,measurement,setting,value
CN(Cc1cnc2nc(N)nc(N)c2n1)c1ccc(C(=O)N[C@@H](CCC(=O)O)C(=O)O)cc1,outcome,[1],inactive
same,outcome,[2],inactive
CCCCCCCCCCCCOC(=O)c1cc(O)c(O)c(O)c1,AC50,[3],36.9 µM (active)
Cc1cc(C(=C2C=CC(=Nc3ccc(S(=O)(=O)O)cc3)C=C2)c2ccc(Nc3ccc(S(=O)(=O)O)cc3)cc2)cc(S(=O)(=O)O)c1N,AC50,[4],17.5 µM (active)
same,outcome,[5],inactive
O=C(O)c1cccc(C(=O)O)n1,AC50,[5],28.1 µM (active)
NC(=NCCCCCCN=C(N)/N=C(\N)Nc1ccc(Cl)cc1)/N=C(\N)Nc1ccc(Cl)cc1,AC50,[6],23.1 µM (active)
CN(C)CCOC(c1ccccc1)c1ccccc1,AC50,[7],2.98 µM (active)
N=C(N)c1ccc(OCCCCCOc2ccc(C(=N)N)cc2)cc1,outcome,[7],inactive
CC1=NN(c2ccccc2)C(=O)C1,AC50,[8],45.7 µM (active)
COC1=CC(=O)C[C@@H](C)[C@]12Oc1c(Cl)c(OC)cc(OC)c1C2=O,AC50,[9],3.8 µM (active)
C=CC(=C)CC/C=C(\C)CCC=C(C)C,outcome,[8],inactive
O=C(CCCN1CCC(O)(c2ccc(Cl)cc2)CC1)c1ccc(F)cc1,outcome,[10],inactive
same,AC50,[9],0.923 µM (active)
same,outcome,[7],inactive
Clc1ccc(Nc2nnc(Cc3ccncc3)c3ccccc23)cc1,outcome,[2],inactive
same,AC50,[9],6.66 µM (active)
CS(=O)(=O)c1ccc([C@@H](CC2CCCC2)C(=O)Nc2cnccn2)cc1Cl,AC50,[11],25 µM (active)
c1cnc2c(c1)ccc1cccnc12,outcome,[10],inactive
same,AC50,[5],0.241 µM (active)
O=C1NS(=O)(=O)c2ccccc21,outcome,[10],inactive
same,outcome,[3],inactive
same,outcome,[12],inactive
c1cc[nH]c1,outcome,[2],inactive
CCCCCCCCCCCCCCC,outcome,[10],inactive
same,outcome,[2],inactive
CCCCC=O,outcome,[5],inactive
CCCCCCCCCCCC(=O)O,outcome,[10],inactive
same,outcome,[12],inactive
same,outcome,[13],inactive
CC[N+](CC)(CC)Cc1ccccc1,AC50,[6],15.5 µM (active)
O=C1OC2(c3ccccc31)c1cc(I)c(O)c(I)c1Oc1c2cc(I)c(O)c1I,AC50,[3],19.7 µM (active)
same,AC50,[4],19.9 µM (active)
Cc1[nH]nc2c1N=C(c1ccccc1Cl)c1cc([N+](=O)[O-])ccc1N2,outcome,[10],inactive
same,outcome,[5],inactive
C[C@]12CC[C@@H]3c4ccc(O)cc4CC[C@H]3[C@@H]1C[C@@H](O)[C@@H]2O,AC50,[10],0.552 µM (active)
same,AC50,[2],35.4 µM (active)
same,outcome,[8],inactive
same,AC50,[9],3.04 µM (active)
CCCCC(CC)C(=O)O (stereo not drawn),outcome,[14],inactive
CN(C)c1ccc(C(=C2C=CC(=[N+](C)C)C=C2)c2ccccc2)cc1,AC50,[6],9.34 µM (active) and 12.5 µM (active)
same,AC50,[9],4.17 µM (active) and 3.93 µM (active)
CCCCCc1ccc(O)cc1,AC50,[9],10.5 µM (active)
CCC(C)c1ccccc1O (stereo not drawn),outcome,[10],inactive
same,outcome,[9],inactive
same,outcome,[13],inactive
Cc1ccc(S(=O)(=O)O)cc1,outcome,[12],inactive
CCCCCCCCCCCCCCCCCC[N+](C)(C)Cc1ccccc1,AC50,[6],2.32 µM (active)
CCC(=O)O,AC50,[8],0.202 µM (active)
CCN(CC)CC,outcome,[6],inactive
CCCCCCCCCCCC,AC50,[3],3.51 µM (active)
same,AC50,[14],7.45 µM (active)
same,AC50,[8],0.703 µM (active)
same,AC50,[12],2.03 µM (active)
same,AC50,[13],0.401 µM (active)
same,outcome,[13],inactive
CC(C)(c1ccc(Oc2ccc(N)cc2)cc1)c1ccc(Oc2ccc(N)cc2)cc1,outcome,[15],inactive
CC(C)(C)c1ccc(O)c(O)c1,AC50,[9],45.5 µM (active)
